# High-throughput results: PubChem, National Center for Advancing Translational Sciences (NCATS)
# GBA activity: modulators of human glucocerebrosidase | actives 1.1% (n = 48,000) | AID 360 | purified enzyme, resorufin glucoside fluorescence (screen aimed at inhibitors), 20 min | Potency, µM; in the data active = potency below about 15 µM; inconclusive = mostly about 16 µM to 33 µM;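 note: the screen sought inhibitors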
#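 Compounds titrated against 0.2 nM normal enzyme, 30 uM resorufin beta-D-glucopyranoside substrate, citrate/phosphate buffer with taurocholate and tween-20, pH 5.9. Reaction ran 20 min at room temperature; fluorescence (Ex 548/Em 600) gave AC50.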
# Caspase-7 inhib: allosteric or competitive inhibitors of human caspase-7. recombinant caspase-7, Ac-DEVD-AFC fluorescence rate. P55210. Potency, µM (doses to about 57.5 µM), inactives show top-dose activity change, negative = inhibition, usual class: inhibitors. actives 0.02% (n = 75,000). AID 889; active = well fitted inhibition curve with a large enough effect in the main read-out, with a control signal flat, not every such curve was filed as active; inconclusive = small, poorly fitted or top-dose-only effect, or a change in a side signal; note: % of control where 0% means no effect
# Target sequence (P55210 24-198 limits assumed): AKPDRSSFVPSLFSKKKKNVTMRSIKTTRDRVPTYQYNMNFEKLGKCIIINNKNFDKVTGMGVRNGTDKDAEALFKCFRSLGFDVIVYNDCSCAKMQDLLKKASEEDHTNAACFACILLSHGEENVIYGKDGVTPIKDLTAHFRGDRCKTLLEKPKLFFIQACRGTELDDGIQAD
# Target sequence (P55210 207-303 limits assumed): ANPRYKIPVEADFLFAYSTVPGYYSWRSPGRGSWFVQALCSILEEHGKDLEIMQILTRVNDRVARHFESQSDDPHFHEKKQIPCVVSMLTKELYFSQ
# Luciferase inh: blocks Photinus pyralis firefly luciferase activity | Potency, µM (doses to about 57.1 µM), inactives show top-dose activity change, negative = inhibition, most hits filed as inhibitors | actives 2.2% (n = 72,000) | AID 411 | P08659 | purified firefly luciferase, luminescence, 8 min; note: % is set by controls: 0 for no effect and ±100 for the full control effect; nearly all actives have a fitted effect of over 40% in size
#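 Luminescence read-out after 8 min at room temperature; enzyme reaction used luciferin plus 10 uM ATP (linear range) in imidazole buffer pH 7.2 with KCl, MgCl2, Tween 20 and BSA. Each sample was run as a titration.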
# Bst PK mod: pyruvate kinase (B. stearothermophilus) modulation; purified pyruvate kinase, luminescence ATP production; ribose 5-phosphate activator present at AC10; Potency, µM; actives 1.2% (n = 51,000); in the data active = potency below about 11 µM; inconclusive = mostly about 12 µM to 25 µM;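 the screen sought inhibitors and activators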;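 note: scaled between full activation by ribose 5 phosphate and full inhibition by luteolin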
# Caspase-1 inhib: blocks human caspase-1 allosterically or competitively; actives 0.03% (n = 75,000); AID 900; P29466; Caspase-1 enzyme, Ac-WEHD-AFC fluorogenic rate; Potency, µM (titrated, usually from 57.5 µM), for the others: top-dose activity change, negative = inhibition, usual class: inhibitors;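 note: plate controls were vehicle for no effect and no substrate for full effect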
# Target sequence (P29466 120-297 limits assumed): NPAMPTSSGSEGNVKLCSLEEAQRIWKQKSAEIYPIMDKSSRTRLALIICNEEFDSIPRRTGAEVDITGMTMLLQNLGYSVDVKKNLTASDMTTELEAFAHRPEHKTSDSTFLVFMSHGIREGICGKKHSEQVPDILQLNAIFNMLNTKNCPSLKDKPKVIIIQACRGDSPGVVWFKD
# Target sequence (P29466 317-404 limits assumed): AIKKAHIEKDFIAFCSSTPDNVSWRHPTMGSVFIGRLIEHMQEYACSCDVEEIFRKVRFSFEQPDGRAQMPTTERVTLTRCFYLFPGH
# An asterisk follows results filed as active; i = inactive; ? = inconclusive; . = no result shown; [ ] = another dose, or the depositor's remark. Sampled rows, rich in hits. Any-hit rate of the full collection: about 3.1%. Unless noted, calls come from the whole dose curve; as a rule, active = well fitted inhibition curve with a large enough effect; inconclusive = small, poorly fitted or top-dose-only effect; inactive = flat fitted curve, though single readings scatter. Potency is the fitted concentration of half-maximal effect.
SMILES,GBA activity,Caspase-7 inhib,Luciferase inh,Bst PK mod,Caspase-1 inhib
CCCOc1ccc(C(=O)Nc2ccc(N(C)C)cc2)cc1,.,0.4%,-25.5%,.,-0.2%
COc1cccc(-c2ccc(-c3noc(-c4ccccc4F)n3)c(OC)n2)c1,10.4*,-4.5%,2.0%,>57,0.0%
COc1ccc(C(=O)N2CCN(C(=O)c3cc(OC)c(OC)c(OC)c3)CC2)cc1,>76.9,2.0%,-4.0%,>57,-3.0%
Cc1ccc(C(=O)Nc2ncc(Cc3ccc(F)cc3)s2)o1,>76.9,-0.3%,20µM*,.,-5.5%
O[N+]1=CC=CCC1=S.On1ccccc1=S.[Zn],.,-9.0%,.,.,-4.7%
COC(=O)c1c(C)n(-c2ccccc2)c2ccc(O)cc12,>76.9,-2.9%,-2.6%,>57,-0.1%
N#C[C@@H](Cc1ccc(O)c(O)c1)C(=O)N1CCc2ccccc21,.,0.2%,0.9%,.,2.1%
COc1ccc2c(c1OC)C(=O)N1c3ccccc3COC21 (centres undefined),>76.9,1.0%,10µM*,?,-0.2%
N=C(N)C(N=Nc1ccccc1)C(=N)N (centres undefined),.,-1.5%[11.5 µM],-1.1%[11.4 µM],.,-1.5%[11.5 µM]
CC(=O)N1CCN(c2ccc(NCc3ccccc3)cc2)CC1,13*,-0.2%,-3.1%,>57,-2.5%
Cc1cccc2nc(=S)n(C(=O)c3ccco3)n12,>76.9,1.4%,2µM*,?,-4.7%
CSc1nc2[nH]c3c(c2c2nncn12)CC(C)(C)OC3,.,.,-2.4%[25.5 µM],i,.
CC(C)CCNC(=O)C(c1ccco1)N(C(=O)Cn1nnc2ccccc21)c1ccc2c(c1)OCO2 (centres undefined),8.22*,-1.3%,1.0%,>57,-2.1%
CC(C)C12CC[C@@]3(CC[C@H]4[C@@](C)(CCC[C@]4(C)C(=O)O)[C@@H]3C1)[C@@H](CN)C2,.,-1.6%[11.5 µM],2.5%[11.4 µM],.,1.7%[11.5 µM]
COc1cc(OC)cc([C@H](CNc2ncnc3c2ncn3[C@@H]2O[C@@H](CO)[C@H](O)[C@@H]2O)c2ccccc2C)c1,.,.,-0.9%,.,.
C=C/C(C)=C/[C@]1(C)SC(=O)C(C)=C1O,.,-0.6%,2.9%,.,2.6%
COc1ccc2c(=O)c(-c3ccccc3)coc2c1,.,-6.5%,.,.,-1.3%
CCc1ccc2oc(-c3cc(N)ccc3Cl)nc2c1,>76.9,-2.1%,2.51µM*,2.87*,-3.3%
CN(C)c1ccc(NC(=O)CCCc2ccccc2)cc1,>76.9,-1.1%,25.1µM*,.,0.0%
COc1ccc(-c2nc3c(Br)c(N)c(Br)cc3o2)cc1,.,.,2.51µM*,?,.
Cc1cc(N2CCN(C)CC2)nc2ccc(NC(=O)c3ccc(Br)o3)cc12,2.25*,-1.5%,-10.7%,.,-4.1%
COc1ccccc1-c1noc(-c2ccccc2C(=O)Nc2ccccc2)n1,>76.9,-1.8%,-18.0%,>57,-0.9%
CCN(CC)C(=O)Oc1ccc2c(=O)c(-c3ccccc3)coc2c1,>76.9,-0.2%,15.8µM*,.,-0.9%
S=C(c1ccc(-c2cccc(Cl)c2)o1)N1CCOCC1,.,-5.8%,12.6µM*,.,-3.3%
Clc1ccccc1OCc1nc(-c2ccccn2)no1,>76.9,-1.6%,10µM*,i,-0.6%
SMILES,GBA activity,Caspase-7 inhib,Luciferase inh,Bst PK mod,Caspase-1 inhib
CN=CC1=C(O)c2ccccc2C1=O,>76.9,-4.1%,1.0%,.,-1.9%
COc1cc2cc(C(=O)Nc3ccccc3)c(N)nc2cc1OC,>76.9,?,10µM*,i,.
Cc1noc(NS(=O)(=O)c2ccc(NC(=O)CCC3CCCC3)cc2)c1C,15*,-0.7%,0.3%,>57,0.1%
Nc1nc(C(=O)O)c(N=Nc2ccccc2)c(=O)[nH]1,.,-0.6%[11.5 µM],0.1%[11.4 µM],.,-1.0%[11.5 µM]
CN(C)S(=O)(=O)c1ccc(S(=O)(=O)N(Cc2ccccn2)Cc2ccco2)cc1,6.66*,7.2%,2.0%,>57,-0.2%
O=C(Nc1ccc(N2CCCCC2)c(C(=O)O)c1)c1ccco1,>76.9,1.0%,-1.4%,>57,-1.3%
CCc1ccc2oc(-c3cc(N)ccc3O)nc2c1,>76.9,-10.6%,1µM*,1.24*,-9.4%
COCCn1c(N)c(C(=O)Nc2sc3c(c2C(=O)OC)CCCC3)c2nc3ccccc3nc21,7.59*,?,4.3%,>57,.
O=C1C(Cl)=C(NCCCN2CCOCC2)C(=O)N1CCc1ccccc1,11.3*,-5.3%,2.8%,>57,-3.1%
Cc1csc(SCc2nnc(-c3ccccc3Br)o2)n1,>76.9,-1.6%,20µM*,.,1.1%
O=C(Nc1nc(-c2ccccn2)cs1)c1ccc(Cl)s1,.,-5.2%,-26.3%,.,-4.2%
CC(C)Oc1ccc(NC(=O)Oc2ccccc2)cc1,.,1.5%,12.6µM*,.,0.3%
CC(C)(C)n1ncc2c(=O)n(CC(=O)OCc3ccccc3)cnc21,>76.9,-0.6%,0.398µM*,0.54*,-0.6%
CC(=O)OC[C@@H]1O[C@H](CCO/N=C(\C)CCN2CCc3nc(-c4ccccc4)c(-c4ccccc4)cc3C2)C=C[C@@H]1OC(C)=O,.,2.5%[11.5 µM],0.2%[11.4 µM],.,7.2%[11.5 µM]
O=C(O)Cn1c(-c2ccccc2)nc2ccccc21,>76.9,0.3%,-1.1%,>57,0.3%
COc1ccc(NS(=O)(=O)c2cccc(-c3nnc4n3CCCCC4)c2)cc1,>76.9,1.2%,1.3%,>57,1.7%
COc1ccc(-c2cc(C(=O)N/N=C/c3ccc(O)cc3)[nH]n2)cc1,.,-2.2%,.,.,-5.2%
CSc1nc2[nH]c3c(c2c2nnnn12)CCCC3,.,.,-3.0%[25.5 µM],0.783*,.
COc1ccc(CCN(C)CCC[C@@](C#N)(c2cc(OC)c(OC)c(OC)c2)C(C)C)cc1OC,.,0.3%,2.0%,.,-1.4%
O=c1cnn(-c2ccccc2)c(-c2ccccc2)c1,>76.9,0.1%,12.6µM*,.,-0.5%
CN(C)CCSc1nnc(-c2ccccc2)o1,>76.9,0.9%,-12.9%,>57,0.5%
NCCSCCC(=O)O,.,1.0%[11.5 µM],1.4%[11.4 µM],.,1.3%[11.5 µM]
Cc1ccc(Nc2nc(C3CC3)cs2)cc1,.,0.3%,7.94µM*,.,-2.8%
O=C(Nc1ccc(C(=O)N2CCOCC2)cc1)c1cccs1,>76.9,-7.0%,-2.1%,>57,-2.6%
O=C(O)/C=C\C(=O)Nc1ncn[nH]1,.,0.2%[11.5 µM],2.9%[11.4 µM],.,-1.8%[11.5 µM]
SMILES,GBA activity,Caspase-7 inhib,Luciferase inh,Bst PK mod,Caspase-1 inhib
c1ccc(Cn2nnc3c(N4CCCC4)ncnc32)cc1,>76.9,-0.5%,1.5%,>57,-2.7%
Brc1ccc(-c2cnnc(N3CCCC3)n2)cc1,.,.,-1.3%[25.5 µM],2.4*,.
CCOC(=O)Cn1nc(-c2ccc(Cl)cc2)cc1N,>76.9,-0.8%,-5.7%,5.79*,-3.4%
Cc1cccc(C(=O)O)c1C[C@H]1NCC[C@H]2c3ccccc3N[C@@H]12,.,-10.1%[11.5 µM],1.0%[11.4 µM],.,-3.7%[11.5 µM]
CN1/C(=C\C(=O)c2ccco2)C(C)(C)c2ccccc21,>76.9,?,-3.7%,>57,.
C=CCOc1nc(-c2ccncc2)nc2ccccc12,.,.,-0.3%[25.5 µM],8.29*,.
CCN(CC)CCCC(C)NC(=O)c1ccc(Cc2nc3ccccc3[nH]2)cc1 (centres undefined),.,2.0%,.,.,-2.1%
O=C(c1ccco1)n1c(=S)nc2ccccn21,>76.9,-0.7%,5.01µM*,?,-0.5%
Cc1cc(C)cc(C(=O)N(C)[C@H](Cc2ccc(-c3ccccc3)cc2)C(=O)N[C@@H](Cc2c[nH]c3ccccc23)C(=O)O)c1,.,31.6µM*,3.6%,.,-12.9%
